Results published in PubChem BioAssay (Tox21).
Where “and” joins values, the source holds several entries; their conditions need not be identical. Equal entries are not always repeated. Inconclusive results are not listed. Entries that show only a call come without a potency. Some compounds were tested as several samples or in several runs, with calls that do not always agree. Calls of active or inactive are those of the source. The call rests on the fitted dose curve; in most records, active means well fitted inhibition curve with a large enough effect in the repeat runs; inconclusive means weak or mixed curves; inactive means no such curve, though single readings can be large or run the other way.

Target: Cytochrome P450 1A2 (Homo sapiens) (UniProt P05177)
Sequence (P05177 whole entry, looked up): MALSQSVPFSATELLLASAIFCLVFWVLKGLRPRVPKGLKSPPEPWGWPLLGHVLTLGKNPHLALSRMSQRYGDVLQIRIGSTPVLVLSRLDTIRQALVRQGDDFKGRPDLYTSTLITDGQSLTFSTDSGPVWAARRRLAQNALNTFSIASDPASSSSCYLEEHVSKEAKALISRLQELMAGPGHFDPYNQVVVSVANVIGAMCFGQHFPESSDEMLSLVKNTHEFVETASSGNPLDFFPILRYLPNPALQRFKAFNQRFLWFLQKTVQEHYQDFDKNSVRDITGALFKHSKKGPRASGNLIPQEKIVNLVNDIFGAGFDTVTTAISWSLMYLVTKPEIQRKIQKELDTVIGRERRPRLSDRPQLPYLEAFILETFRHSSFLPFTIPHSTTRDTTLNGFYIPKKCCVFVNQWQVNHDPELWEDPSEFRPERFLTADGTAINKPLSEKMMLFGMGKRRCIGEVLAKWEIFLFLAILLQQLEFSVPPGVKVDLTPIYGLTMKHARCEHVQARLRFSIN
Assay: Cytochrome P450 Family 1 Subfamily A Member 2 (CYP1A2) small molecule antagonists: luciferase reporter qHTS assay (AID 1671199); further: nearly all actives have a fitted effect of over 50% in size
Conditions: P450-Glo CYP1A2 enzyme, luciferin luminescence, 1 h; series mostly up to 115 µM
Description: National Center for Advancing Translational Sciences [NCATS]
U.S. Environmental Protection Agency [EPA]
National Institutes of Environmental Health Sciences [NIEHS]
National Toxicology Program [NTP]
U.S. Food and Drug Administration [FDA]
Cytochrome P450 (CYP) enzymes are membrane-bound hemeproteins that play a key role in metabolism of drugs and xenobiotics. Evaluation of the effect of chemicals on CYP isozymes is useful to minimize the adverse drug reactions and toxicities in drug development process. Tox21 chemicals were tested for their effect on CYP enzyme activities by using P450-Glo (TM) screening systems (Promega Corporation, Madison, WI). These systems provide a luminescent method containing proluciferin substrates and are converted to luciferin products by CYP isozymes. The luciferin products formed are detected with a luciferin detection reagent, and the amount of light produced is proportional to CYP activity. P450-Glo (TM) CYP1A2 screening system (Catalog. No. V9770) was used to detect the compounds that interfere in CYP1A2 activity. The positive control compound used for CYP1A2 assay is furafylline (Sigma-Aldrich, St. Louis, MO).
Tox21 Assay Protocol Summary:
Two ul of enzyme-substrate mix was dispensed into medium binding white/solid 1536-well plates (Greiner Bio-One North America Inc., Monroe, NC) using a BioRaptr Flying Reagent Dispenser (FRD, Beckman Coulter, Brea, CA). Compounds dissolved in DMSO and positive control (furafyllline) were transferred to the assay plates at 23 nl using a Pintool station (Wako, San Diego, CA). The assay plates were incubated at room temperature for 10 min. Then 2 ul of NADPH regeneration solution was added to each well of the assay plates using an FRD and incubated at room temperature for 1 h. The reaction was stopped by adding 4 ul of detection reagent using an FRD and after 20 min incubation at room temperature the luminescence signal was measured using a ViewLux plate reader (Perkin Elmer, Shelton, CT). Data were expressed as relative luminescence units.
Potency means the concentration at half of the fitted maximal effect.

Compound | Potency
O=C(NCC1CCCCN1)c1cc(OCC(F)(F)F)ccc1OCC(F)(F)F (stereo not given) | inactive
Cc1cccc(C)c1[N+](=O)[O-] | inactive
Cc1ccc([N+](=O)[O-])cc1N | 11.2 µM (active) and 8.94 µM (active)
CN1CCCC1=O | inactive
Cc1cc(C)cc(O)c1 | 35.7 µM (active) and 41.1 µM (active)
CC1=CC(=O)CC(C)(C)C1 | 36.6 µM (active) and inactive
NC(N)=S | inactive
CS(=O)(=O)c1ccc(Cl)cc1 | inactive
O=C(O)C1=NN(c2ccc(S(=O)(=O)O)cc2)C(=O)C1 | 35.6 µM (active) and inactive
CCCCCCCCCCCC(=O)N(C)CC(=O)O | inactive
CC(COCC(C)OC(=O)c1ccccc1)OC(=O)c1ccccc1 (stereo not given) | 9.95 µM (active) and 6.33 µM (active)
CCCCCCCCO | 37.1 µM (active)
NC(=O)c1ncn([C@@H]2O[C@H](CO)[C@@H](O)[C@H]2O)n1 | inactive
Brc1ccc(Oc2ccc(Br)cc2)cc1 | 22.5 µM (active) and 20 µM (active)
O=[N+]([O-])c1cc(C(F)(F)F)ccc1Cl | inactive
CCCOCC(C)O (stereo not given) | inactive
OCc1ccc(Cl)cc1Cl | 39.9 µM (active)
CC(=O)C(C)C | inactive
C[n+]1ccn(CCO)c1 | inactive
Cc1ccc(C)c(S(=O)(=O)O)c1 | inactive

Compound | Potency
OC1CCCCC1 | inactive
CC(C)=CCC/C(C)=C/C=O | inactive
CC(O)CNCC(C)O (stereo not given) | inactive
Cc1ncc(CO)c(CO)c1O | inactive
CC1(C)[C@@H](O[C@H]2O[C@H](C(=O)O)[C@@H](O)[C@H](O)[C@H]2O[C@@H]2O[C@H](C(=O)O)[C@@H](O)[C@H](O)[C@H]2O)CC[C@]2(C)[C@H]3C(=O)C=C4[C@@H]5C[C@@](C)(C(=O)O)CC[C@]5(C)CC[C@@]4(C)[C@]3(C)CC[C@@H]12 | inactive
CCCOC(=O)NCCCN(C)C | inactive
COC(=O)OC | inactive
Nc1cccc(C(F)(F)F)c1 | inactive
CC(=O)OCCC(C)C | inactive
CCc1cccc(CC)c1N | 22.6 µM (active) and 5.64 µM (active)
Nc1cccc(N)n1 | inactive
CCCCCCCC(=O)O | inactive
c1cnc2c(c1)ccc1cccnc12 | 10.1 µM (active) and 14.2 µM (active) and 11.2 µM (active)
CC(=O)OCc1ccc2c(c1)OCO2 | 2.01 µM (active) and 2.52 µM (active)
COc1ccc(N)c(OC)c1 | 39.9 µM (active)
CC(=O)OC(C)(C)C1CC=C(C)CC1 (stereo not given) | inactive
OC[C@H]1O[C@@H](Oc2ccc(O)cc2)[C@H](O)[C@@H](O)[C@@H]1O | inactive
COc1ccc2cc3[n+](cc2c1OC)CCc1cc2c(cc1-3)OCO2 | 25.4 µM (active) and 14.4 µM (active)
C1CCCNCC1 | inactive
Cc1ccc(Cl)cc1 | inactive
